In article PMC7819943, “Rice protein-binding microarrays: a tool to detect cis-acting elements near promoter regions in rice”:
Whole data set: some 39,000 sequences, median “fluorescence intensity (a.u.)” near 4,300, cut for the highest 2% near 39,000. The sample holds the highest values, similar sequences and a random draw of the others, so the mix is not that of the screen.

target: T1, OsSMF1 (Oryza sativa, UniProt Q6ZLB0 1-436); assay: protein-binding microarray (RPBM); PBS, 2% BSA, 51.3 ng/ul salmon testes DNA, 50 uM zinc acetate, 200 nM TF, 25 C, 1 h; high values mean tight binding; details: protein: recombinant; tags: N-terminal polyhistidine and DsRed monomer fusion (pET32a); chain copies: 2; label: CyDye5-dUTP incorporated in the synthesized complementary strand; 3' TTTTT single-stranded linker to array surface; dsDNA, one strand shown
T1 sequence: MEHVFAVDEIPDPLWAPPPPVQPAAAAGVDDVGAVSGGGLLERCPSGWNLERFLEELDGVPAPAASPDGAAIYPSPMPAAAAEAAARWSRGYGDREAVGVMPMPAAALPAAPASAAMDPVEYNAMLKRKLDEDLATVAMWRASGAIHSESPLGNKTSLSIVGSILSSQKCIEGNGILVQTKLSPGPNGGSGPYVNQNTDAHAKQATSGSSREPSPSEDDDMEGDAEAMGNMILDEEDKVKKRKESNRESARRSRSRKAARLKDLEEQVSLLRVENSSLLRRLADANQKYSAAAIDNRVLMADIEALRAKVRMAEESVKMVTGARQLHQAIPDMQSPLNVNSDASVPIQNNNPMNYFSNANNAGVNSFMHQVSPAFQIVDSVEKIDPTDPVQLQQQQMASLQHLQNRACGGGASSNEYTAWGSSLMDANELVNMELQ
Method in brief: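 Transcription factors were each fused at the N-terminus to a polyhistidine tag plus DsRed and expressed in E. coli BL21-CodonPlus before Ni–NTA purification. Binding to a double-stranded custom Agilent array was carried out with 200 nM protein at 25 °C for 1 h in PBS, 2% BSA, salmon testes DNA and 50 µM zinc acetate. The binding signal is per-feature fluorescence intensity, in arbitrary units, on an Axon 4000B scanner.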

Q: “AATCCGCCGAGGGACTTATTGTGACCGGTTTTGATTAGTTCGGAGTCACCTAGTGCAG” was tested. Which binding signal did it give?
A: 19600 fluorescence intensity (a.u.)

Q: For “GTATGGGTTCGAGGAGTGATGTGGTGATGGGCAAACCCATCGGAGTCACCTAGTGCAG”, which binding signal is on record?
A: 3300 fluorescence intensity (a.u.)

Q: With “AAACCAAAACCAAACCGAAGCTTCCCCATCTCGCGTGAACCGGAGTCACCTAGTGCAG” as the sequence, how does the binding signal read?
A: 40800 fluorescence intensity (a.u.)

Q: For “AGCCCACGTCCAGCTCACACACGCACCCACAACCGACCCACGGAGTCACCTAGTGCAG”, which binding signal is on record?
A: 6070 fluorescence intensity (a.u.)

Q: With “TGCAGGGACGATCTGATGGACAGCTCGGATTCGTCCCACACGGAGTCACCTAGTGCAG” as the sequence, how does the binding signal read?
A: 3190 fluorescence intensity (a.u.)

Q: How did the binding signal turn out when “GTTTTCGCTTGTACTTCACAGGCTGATCACGGTCAGTACTCGGAGTCACCTAGTGCAG” was run?
A: 48700 fluorescence intensity (a.u.)

Q: With “CCCGCGTCGCATTCAACGCCACGCACACCACTCCACTCCACGGAGTCACCTAGTGCAG” as the sequence, how does the binding signal read?
A: 3470 fluorescence intensity (a.u.)

Q: With “TTCAAGTCCACATGGTGCTGACGTGAAACTGTCACATACACGGAGTCACCTAGTGCAG” as the sequence, how does the binding signal read?
A: 7250 fluorescence intensity (a.u.)

Q: With “GGTGGCGGCGCGGGCCGGGCGGCGGCGGCGGCGGCGGCTCCGGAGTCACCTAGTGCAG” as the sequence, how does the binding signal read?
A: 40400 fluorescence intensity (a.u.)

Q: For “GCGGTCGGGCCGGCCCAGGAAATACCAGGCGACGTGGCGGCGGAGTCACCTAGTGCAG”, which binding signal is on record?
A: 8410 fluorescence intensity (a.u.)

Q: With “AATCGATTCTCCACTACTCTCTCGTCATTGTTCCCATGTTCGGAGTCACCTAGTGCAG” as the sequence, how does the binding signal read?
A: 3270 fluorescence intensity (a.u.)

Q: With “CATATTCTGATATTCCCATCCACGTCAGCATTTCCCCACCCGGAGTCACCTAGTGCAG” as the sequence, how does the binding signal read?
A: 41000 fluorescence intensity (a.u.)

Q: With “GGCAACCGCCCTTAAGGTGTGAGACAGCACGACAACGCCCCGGAGTCACCTAGTGCAG” as the sequence, how does the binding signal read?
A: 3690 fluorescence intensity (a.u.)

Q: How did the binding signal turn out when “AAGAACGCCTTCGCGTGGGCCGCCGTCATCGGGATGTGGACGGAGTCACCTAGTGCAG” was run?
A: 3220 fluorescence intensity (a.u.)

Q: How did the binding signal turn out when “TAAGCTCCAAAGCCAGCTATAGCATGAGCTCCAAAATATACGGAGTCACCTAGTGCAG” was run?
A: 45700 fluorescence intensity (a.u.)

Q: “CCAAACTAATTAAGACAGCCAACTCACCTCCATCATATAACGGAGTCACCTAGTGCAG” was tested. Which binding signal did it give?
A: 65500 fluorescence intensity (a.u.)

Q: How did the binding signal turn out when “GCGTGGCCACATCAGCCTCCTCTCTCCCTTCCTCATCTCTCGGAGTCACCTAGTGCAG” was run?
A: 14700 fluorescence intensity (a.u.)

Q: How did the binding signal turn out when “AGTGCATGCGTGTGCGCCTGCCTGCTTACTTCCATCTCGACGGAGTCACCTAGTGCAG” was run?
A: 7880 fluorescence intensity (a.u.)

Q: How did the binding signal turn out when “AGAAATCAACTTCAAACCTTTATTCTCAACATCAGGAGATCGGAGTCACCTAGTGCAG” was run?
A: 26000 fluorescence intensity (a.u.)

Q: How did the binding signal turn out when “GCGGAGCCGACGCGGCGGCGATGCTCGGCCGCGTGGCGGTCGGAGTCACCTAGTGCAG” was run?
A: 3840 fluorescence intensity (a.u.)

Q: For “TGCAAATTGTGCTTTTCTATTCTGTTGTGTCTTCTGCTTTCGGAGTCACCTAGTGCAG”, which binding signal is on record?
A: 40700 fluorescence intensity (a.u.)

Q: With “CACCCGACTCAGATACCCGAATCCACGTCAGCCCAGAGCCCGGAGTCACCTAGTGCAG” as the sequence, how does the binding signal read?
A: 14300 fluorescence intensity (a.u.)

Q: “TTCCGGCATGCTCAACAATTGGTCCAGGTGTTTGTTCCAGCGGAGTCACCTAGTGCAG” was tested. Which binding signal did it give?
A: 42200 fluorescence intensity (a.u.)

Q: For “TATCCATGGTGTTTAACAATATATCACTGGATACACGTGTCGGAGTCACCTAGTGCAG”, which binding signal is on record?
A: 9700 fluorescence intensity (a.u.)

Q: “ATCTCCATCGCTGGCGACGGCGAGCATCGCATCGCATCGCCGGAGTCACCTAGTGCAG” was tested. Which binding signal did it give?
A: 3150 fluorescence intensity (a.u.)

Q: Which binding signal does the source give for “GACCCACGCCTTCGGGTCCACATGTCATAGCCTATCCACCCGGAGTCACCTAGTGCAG” here?
A: 3550 fluorescence intensity (a.u.)

Q: How did the binding signal turn out when “AATATTGTGTGTTGTTGTGTTGTCATCTGATATATTTTAGCGGAGTCACCTAGTGCAG” was run?
A: 6470 fluorescence intensity (a.u.)

Q: For “TCGGCGCCGCGCCGCGCCACGGAGGGTGTCACGAGACCGCCGGAGTCACCTAGTGCAG”, which binding signal is on record?
A: 4790 fluorescence intensity (a.u.)

Q: How did the binding signal turn out when “ATCTTTTCTAGTACCAGGATCTTGTGTTGGTGATAGAGAGCGGAGTCACCTAGTGCAG” was run?
A: 42500 fluorescence intensity (a.u.)

Q: For “ATAGCCCGTCCTCTTCATGGACCACGGTGTACAGCTTGCTCGGAGTCACCTAGTGCAG”, which binding signal is on record?
A: 3980 fluorescence intensity (a.u.)

Q: For “TAGCAGGTTTCCTGCCAACTTGGCACACTTGCTTCGTGGTCGGAGTCACCTAGTGCAG”, which binding signal is on record?
A: 3620 fluorescence intensity (a.u.)

Q: Which binding signal does the source give for “CACGATCCATCATATCGCTTGAGCTAGCCACAACACACAACGGAGTCACCTAGTGCAG” here?
A: 22100 fluorescence intensity (a.u.)

Q: “CAACTGGCCATGTATGCACATGCACCCCAGAGACAACCTACGGAGTCACCTAGTGCAG” was tested. Which binding signal did it give?
A: 3420 fluorescence intensity (a.u.)

Q: With “CGGCCTATAAGTACTCCATCCCGCCGGCCGGCCGGTGACTCGGAGTCACCTAGTGCAG” as the sequence, how does the binding signal read?
A: 3370 fluorescence intensity (a.u.)

Q: How did the binding signal turn out when “TTACTACACGGATCGCGGTCACGTCACGTGGTCCATAGTCCGGAGTCACCTAGTGCAG” was run?
A: 6690 fluorescence intensity (a.u.)

Q: With “TGTTAGTTTTGCATGCACAGAGATGATTAGGCAGTAGCAACGGAGTCACCTAGTGCAG” as the sequence, how does the binding signal read?
A: 3940 fluorescence intensity (a.u.)

Q: Which binding signal does the source give for “ACCTACATGTGCGTAATATTCGTGGACACCAGGATTTAAACGGAGTCACCTAGTGCAG” here?
A: 3510 fluorescence intensity (a.u.)

Q: Which binding signal does the source give for “TAAAGCTTTTATGAATGAATAGCCTCGCTGGCAAGTGGGCCGGAGTCACCTAGTGCAG” here?
A: 3560 fluorescence intensity (a.u.)

Q: “TTCCTCGCGCTCCCACGCCACGCAGCAGCCGCAGATCTCCCGGAGTCACCTAGTGCAG” was tested. Which binding signal did it give?
A: 3630 fluorescence intensity (a.u.)

Q: Which binding signal does the source give for “TTTCTCCACGTCAGCGAAACCACCTATATATATACTGCCACGGAGTCACCTAGTGCAG” here?
A: 14300 fluorescence intensity (a.u.)

Q: Which binding signal does the source give for “ATATTCTGATATGTCAATATTATTGTGTATGATTGATTGTCGGAGTCACCTAGTGCAG” here?
A: 46700 fluorescence intensity (a.u.)

Q: “ATGGAGCCTGACGTGGCAGCATGTAGCTGGTCCACGTCACCGGAGTCACCTAGTGCAG” was tested. Which binding signal did it give?
A: 27400 fluorescence intensity (a.u.)

Q: With “CATAGCCTTTTGCATATGCGTCAAGCGTCTATACGATTCGCGGAGTCACCTAGTGCAG” as the sequence, how does the binding signal read?
A: 3900 fluorescence intensity (a.u.)
